Screens as filed in PubChem BioAssay.
An excerpt weighted towards active compounds, which were near 2.7% of everything screened.
ALOX12 inh: ALOX12 (human) lipoxygenase inhibition; P18054; purified 12hLO, xylenol orange hydroperoxide absorbance; Potency, µM (top dose mostly 108 µM), without a hit: top-dose activity change, negative = inhibition, hits mostly inhibitors; 580,000 tested, 1.1% active; AID 1671190; also: % is scaled to controls: 0 for no effect and ±100 for the full control effect
Target sequence (P18054 whole entry, looked up): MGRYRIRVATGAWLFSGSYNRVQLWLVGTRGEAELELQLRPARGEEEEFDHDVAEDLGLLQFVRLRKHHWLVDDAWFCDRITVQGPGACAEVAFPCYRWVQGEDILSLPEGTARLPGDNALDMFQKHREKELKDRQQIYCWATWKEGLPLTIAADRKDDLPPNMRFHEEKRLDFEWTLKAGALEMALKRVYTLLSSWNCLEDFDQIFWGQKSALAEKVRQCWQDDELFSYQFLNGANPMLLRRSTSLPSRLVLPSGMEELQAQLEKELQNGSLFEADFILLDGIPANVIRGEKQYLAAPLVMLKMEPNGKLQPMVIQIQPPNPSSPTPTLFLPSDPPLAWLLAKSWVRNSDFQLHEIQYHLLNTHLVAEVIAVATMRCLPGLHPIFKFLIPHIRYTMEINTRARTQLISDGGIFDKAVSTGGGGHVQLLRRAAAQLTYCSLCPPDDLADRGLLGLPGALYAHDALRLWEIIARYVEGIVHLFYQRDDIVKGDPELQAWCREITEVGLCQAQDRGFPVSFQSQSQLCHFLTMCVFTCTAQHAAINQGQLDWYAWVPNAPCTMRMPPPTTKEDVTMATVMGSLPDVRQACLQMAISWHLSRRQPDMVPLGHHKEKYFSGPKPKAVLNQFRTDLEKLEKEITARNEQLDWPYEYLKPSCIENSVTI
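Hydroperoxide product was detected by ferrous iron/xylenol orange as the 573 to 405 nm absorbance ratio. Arachidonic acid at 40 uM (final) was turned over for 30 min at room temperature by 150 nM human 12hLO, pH 7.0 Hepes buffer, after 15 min compound preincubation.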
HepG2 viability: counter-screen for TGF-b inhibitors: cytotoxicity in HepG2 cells | HepG2 CAGA-GFP viability, ATP luminescence, 18 h | Potency, µM (titrated, usually from 46.1 µM), without a hit: at the highest dose activity change, negative = cytotoxicity, actives largely listed as cytotoxic | AID 588856 | 410,000 tested, 0.76% active
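CellTiter-Glo luminescence gave cytotoxicity after 18 hours at 37 degrees C. The cells were HepG2 CAGA-GFP in 1% FBS DMEM, stimulated with 500 pg/mL TGF-beta after compound addition. %Activity was normalised to no-cell wells (complete cell-killing) and DMSO (no toxicity), and curves were fitted and classified.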
TGFb SMAD3 inh: inhibitors of TGF-b signaling; 410,000 tested, 1.2% active; Potency, µM (doses to about 46.1 µM), inactives show at the highest dose activity, negative = inhibition, most hits filed as inhibitors; HepG2 CAGA-GFP TGF-b/SMAD3 reporter, GFP fluorescence, 18 h; TGF-beta stimulated, 500 pg/mL final; also: % is scaled to controls: 0 for no effect and ±100 for the full control effect; nearly all actives have a fitted effect of over 65% in size
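Cell-based qHTS in HEPG2 carrying a CAGA-GFP Smad reporter; compounds added before 500 pg/mL final TGF-beta, 18 h incubation at 37 degrees C, GFP fluorescence quantified per cell by imaging cytometry.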
ATXN2 expr inh: inhibitors of ATXN2 expression; 360,000 tested, 0.72% active; Potency, µM (top dose mostly 57 µM), for the others: at the top dose activity change, negative = inhibition, hits mostly inhibitors; HEK-293 ATXN2-luciferase reporter, luminescence, 24 h; also: % is scaled to controls: 0 for no effect and ±100 for the full control effect; nearly all actives have a fitted effect of over 55% in size
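qHTS (up to 57 uM final) was run with 24 h compound exposure of reporter cells at 37 °C. Each well was multiplexed: SteadyGlo luminescence measured ATXN2-luciferase expression after a fluorogenic Gly-Phe-AFC viability readout (25 uM final).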
ATXN viability: viability counter-screen for ATXN expression inhibitors; S2 cells (HEK-293 line with an ATXN2-luciferase reporter) viability, CellTiter-Fluor protease fluorescence, 24 h; Potency, µM (doses to about 56.7 µM), most hits filed as cytotoxic; 400,000 tested, 0.49% active; also: nearly all actives have a fitted effect of over 40% in size
Numbers without * were called inactive; [ ] = dose if it differs, or a comment. Calls follow the shape of the dose curve; as a rule, active = well fitted curve in the direction sought with a large enough effect; inconclusive = small, poorly fitted or top-dose-only effect, or another doubt; inactive = no such curve, though single readings can be large; an effect the other way counts as inactive or inconclusive. Potency is read from the fitted curve at half-maximal effect.

Results for Cc1ccc2oc(-c3cccc(NC(=O)c4ccccc4[N+](=O)[O-])c3C)nc2c1 ?
ALOX12 inh: -19%

What do the screens show for `COc1cccc(C2C(C(C)=O)=C(O)C(=O)N2CCc2c[nH]c3ccccc23)c1` (centres undefined)?
ALOX12 inh: 5µM*; HepG2 viability: -9%; TGFb SMAD3 inh: 3%; ATXN2 expr inh: 2%; ATXN viability: inactive

What do the screens show for `COc1cc(OC)c(/C=C/c2cc3c4ccccc4ccc3[n+](C)c2)c(OC)c1`?
HepG2 viability: -20%; TGFb SMAD3 inh: -4%

How did Cc1cccc(CN2CCN(Cn3nc(C)c4ccccc4c3=O)CC2)c1 do in these assays?
ALOX12 inh: 0%

Results for Cc1c(Oc2ccc(C(F)(F)F)cc2[N+](=O)[O-])ccc2c3c(c(=O)oc12)CCC3 ?
ALOX12 inh: -11%; HepG2 viability: 6%; TGFb SMAD3 inh: 14%; ATXN2 expr inh: 6%; ATXN viability: inactive

How did COC(=O)CC1C(=O)NCCN1S(=O)(=O)c1ccc(Cl)cc1 (centres undefined) do in these assays?
ALOX12 inh: 26%

Results for O=C(CCCc1nc2ccccc2o1)NCc1ccc(Cl)cc1 ?
ALOX12 inh: 15%

How did COc1cc(S(=O)(=O)NC(c2ccc(F)cc2)c2cccs2)ccc1NC(C)=O (centres undefined) do in these assays?
ALOX12 inh: 1%

Results for CCOc1ccccc1NC(=O)Cn1c(=O)c(-c2noc(C)n2)c2n(c1=O)CCCC2 ?
ALOX12 inh: 40%

How did O=S(=O)(O)c1ccc(N=Nc2ccccc2)cc1 do in these assays?
ALOX12 inh: -26%; HepG2 viability: -20%; TGFb SMAD3 inh: -8%; ATXN2 expr inh: 3%; ATXN viability: inactive

What do the screens show for `Cc1ccc(C(=O)/C=C/N(C)C)cn1`?
ALOX12 inh: 0%; HepG2 viability: 1%; TGFb SMAD3 inh: inconclusive; ATXN2 expr inh: 4%; ATXN viability: inactive

What do the screens show for `Fc1ccc(-c2nc3ccc(Br)cn3c2Cc2cccc(F)c2)cc1`?
ALOX12 inh: inconclusive; HepG2 viability: -33%; TGFb SMAD3 inh: 13µM*; ATXN2 expr inh: 44%; ATXN viability: inactive

How did Cc1cc(C(=O)CCl)c(C)n1-c1cccc([N+](=O)[O-])c1 do in these assays?
ALOX12 inh: inconclusive; HepG2 viability: -95%; TGFb SMAD3 inh: inconclusive; ATXN2 expr inh: inconclusive; ATXN viability: 25µM*

What do the screens show for `COc1cccc(SC(C)C(=O)c2ccc3c(c2)NC(=O)CO3)c1` (centres undefined)?
ALOX12 inh: -15%

Results for CCCCNc1nc(-c2ccc(NC(=O)CC)cc2)cs1 ?
ALOX12 inh: -12%

How did CCNC(=O)NC(=O)COC(=O)c1cc(-c2ccc(C)o2)nc2ccccc12 do in these assays?
ALOX12 inh: 3.2µM*

Results for CCOc1ccc(/C=N/NC(=O)c2[nH]c3ccc(C)cc3c2C)cc1 ?
ALOX12 inh: 0%; HepG2 viability: -9%; TGFb SMAD3 inh: -17%; ATXN2 expr inh: 29%; ATXN viability: inactive

What do the screens show for `OC(CNCCC1C=Nc2ccccc21)Cn1c2ccc(Cl)cc2c2cc(Cl)ccc21` (centres undefined)?
ALOX12 inh: inconclusive; HepG2 viability: -96%; TGFb SMAD3 inh: inconclusive; ATXN2 expr inh: 32µM*

How did COc1cccc(OC)c1C(=O)NCCc1c[nH]c2ccccc12 do in these assays?
ALOX12 inh: 38%

Results for CN(C)c1ccc(C=c2c3ccccc3n3c2c2c([n+]3C)CCCC2)cc1 ?
ALOX12 inh: inconclusive; HepG2 viability: -51%; TGFb SMAD3 inh: 2.5µM*; ATXN2 expr inh: 8.9µM*; ATXN viability: 22µM*

How did CC[C@H](CO)Nc1nc(Nc2cccc(Cl)c2)c2ncn(C(C)C)c2n1 do in these assays?
ALOX12 inh: -5%; HepG2 viability: -50%; TGFb SMAD3 inh: 20µM*; ATXN2 expr inh: inconclusive; ATXN viability: 16µM*

What do the screens show for `Cc1ccc(NC(=S)N(CCCN2CCCC2)Cc2cccn2Cc2ccc(Cl)cc2)cc1Cl`?
ALOX12 inh: 0%; HepG2 viability: 1%; TGFb SMAD3 inh: -4%; ATXN2 expr inh: inconclusive; ATXN viability: inconclusive

How did Cn1cc(CN2CCCCCCNC(=O)[C@@H]3CCC[C@@H]32)c2ccccc21 do in these assays?
ALOX12 inh: 365%

How did S=C(NCCCc1cnc[nH]1)NCCCN(Cc1ccc(Cl)cc1)c1ncc(Br)cn1 do in these assays?
HepG2 viability: -91%; TGFb SMAD3 inh: 18µM*

Results for Oc1[nH]c2ccccc2c1N=NC(=S)NCCc1ccccc1 ?
ALOX12 inh: inconclusive; HepG2 viability: -50%; TGFb SMAD3 inh: 11µM*; ATXN2 expr inh: -4%; ATXN viability: inactive

What do the screens show for `CCc1cc(-c2n[nH]c(C)c2-c2ccc3c(c2)OCCO3)c(O)cc1O`?
ALOX12 inh: inconclusive; ATXN2 expr inh: 6.1µM*

How did NC(COCc1ccccc1)c1csc(Nc2ncccn2)n1 (centres undefined) do in these assays?
ALOX12 inh: 17%; HepG2 viability: -1%; TGFb SMAD3 inh: 0%; ATXN2 expr inh: 6%; ATXN viability: inactive

Results for O=C(Cn1c(=O)[nH]c(=O)c2ccccc21)Nc1cccc2cccnc12 ?
ALOX12 inh: 5%

Results for Cc1cccc(Cl)c1NC(=O)N1CCCN(c2nc3ccc(Cl)cc3s2)CC1 ?
ALOX12 inh: inconclusive; HepG2 viability: -63%; TGFb SMAD3 inh: 14µM*; ATXN viability: inconclusive

What do the screens show for `O=C(NC(=S)Nc1nc(-c2ccccc2)cs1)c1cccnc1`?
ALOX12 inh: 35µM*; HepG2 viability: -2%; TGFb SMAD3 inh: -2%; ATXN2 expr inh: -8%; ATXN viability: inactive

Results for COc1ccc(C(=O)NC(=S)NC(C)C)cc1Br ?
ALOX12 inh: 4µM*; HepG2 viability: -34%; TGFb SMAD3 inh: inconclusive; ATXN2 expr inh: 31%; ATXN viability: inactive

How did CCC(=O)OC1(C(C)=O)CCC2C3CCC4=CC(=O)CCC4(C)C3CCC21C (centres undefined) do in these assays?
ALOX12 inh: 1%; HepG2 viability: 9%; TGFb SMAD3 inh: -19%; ATXN2 expr inh: 20µM*; ATXN viability: inconclusive

What do the screens show for `O=C(NC1CCCCC1)N1CCC2(CC1)Nc1ccccc1-n1cccc12`?
ALOX12 inh: -2%

What do the screens show for `CN(CCOc1ccccc1)CC(=O)Nc1ccc([N+](=O)[O-])cc1Cl`?
ALOX12 inh: -5%; HepG2 viability: -82%; TGFb SMAD3 inh: 11µM*; ATXN2 expr inh: -10%; ATXN viability: inactive

How did Cc1cc(SCC(=O)O)nc2ccccc12 do in these assays?
ALOX12 inh: 9%; HepG2 viability: 20%; TGFb SMAD3 inh: inconclusive; ATXN2 expr inh: 16%; ATXN viability: inactive
